Data taken from PubChem BioAssay (NCI).
This is part of a sample that, as a whole, favours compounds with a hit. Of some 79,000 tested, about 15% had one in any assay. Rule as the data show it: active = growth inhibition above about 70%; inactive = the rest.

Columns and labels:
[1] = NCI Yeast Anticancer Drug Screen. Data for the rad50 strain (AID 155);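 also: 0% = growth of vehicle-only cultures of the same strain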; conditions: S. cerevisiae rad50 strain growth inhibition; at 50.0 µM; active compounds read high
Method in brief: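 Readout: growth inhibition relative to vehicle-treated cultures. Compound exposure was carried out in a genetically defined yeast strain deficient in DNA damage repair.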

[2] = NCI Yeast Anticancer Drug Screen. Data for the mec2-1 strain (AID 157); conditions: S. cerevisiae mec2-1 strain, at 50.0 µM, active compounds read high
Method in brief: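 Each compound was tested on mec2-1 yeast, a strain altered in DNA damage repair or cell cycle control. Growth inhibition is reported relative to vehicle.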

[3] = NCI Yeast Anticancer Drug Screen. Data for the sgs1 mgt1 strain (AID 161);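 also: 0% = growth of cultures given vehicle only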; conditions: S. cerevisiae sgs1 mgt1 strain, at 50.0 µM, active compounds read high
Method in brief: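 Genetically altered yeast, compound exposure, growth inhibition relative to vehicle.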

[4] = NCI Yeast Anticancer Drug Screen. Data for the cln2 rad14 strain (AID 165);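 also: 0% = growth equal to vehicle treated cultures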; conditions: S. cerevisiae cln2 rad14 strain, at 50.0 µM, active compounds read high
Method in brief: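 Test compounds were added to cln2 rad14 yeast cultures; inhibition of growth was then determined by comparison with vehicle treatment.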

[5] = NCI Yeast Anticancer Drug Screen. Data for the bub3 strain (AID 167); conditions: S. cerevisiae bub3 mutant strain, at 50.0 µM, active compounds read high
Method in brief: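 Readout: yeast growth inhibition, expressed relative to vehicle-only wells. The test organism is a mutant strain from a panel with lesions in DNA repair or checkpoint genes.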

[6] = NCI Yeast Anticancer Drug Screen. Data for the mlh1 rad18 strain (AID 175); conditions: S. cerevisiae mlh1 rad18 strain growth inhibition; at 50.0 µM; active compounds read high
Method in brief: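 Inhibition values reflect reduced growth of mutant yeast versus vehicle-treated controls following compound exposure; the mutations affect DNA damage repair.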

Measured: growth inhibition

COP(=O)(OC)C(NC(=O)C(F)(F)F)(c1ccccc1)C(F)(F)F (stereo not given)
inactive: [1] -28.1% | [2] -7.25% | [3] -37.2% | [4] -8% | [5] -16.9% | [6] -28.7%

CC(C)N(Cc1ccccc1)C(=O)Nc1ccc(Cc2ccc(NC(=O)N(Cc3ccccc3)C(C)C)cc2)cc1
inactive: [1] -0.7% | [2] -12.3% | [3] 0.35% | [4] 18.4% | [5] -10.1% | [6] -8.3%

Cc1cccc(C(C)C)c1NC(=O)C(=O)CC(=O)c1sc(Nc2ccccc2Cl)nc1C
inactive: [1] -40% | [2] -8.5% | [3] -0.45% | [4] -14.6% | [5] -30.1% | [6] 1.15%

CN(C)c1c2c(oc(=O)c1Cl)-c1ccccc1OCC2
inactive: [1] -14.3% | [2] -12.8% | [3] -10.4% | [4] -4.85% | [5] -19.1% | [6] -17.6%

CN(C)C=NCc1ccc2c(c1)OCO2
inactive: [1] 2.05% | [2] -24% | [3] -13.2% | [4] 2.7% | [5] 1.5% | [6] -17%

c1coc(C2SCSCS2)c1
inactive: [1] 0.35% | [2] 5.8% | [3] -6.7% | [4] -13.5% | [5] -8.2% | [6] -4.2%

CC(C)(C#CCOC(=O)c1ccc([N+](=O)[O-])cc1)OC(=O)c1ccc([N+](=O)[O-])cc1
inactive: [1] 9.25% | [2] -3.7% | [3] 18.5% | [4] 32.1% | [5] 1.5% | [6] 5.35%

O=c1[nH]cnc2ncnn12
inactive: [1] 20% | [2] 4.2% | [3] 9.65% | [4] 19.2% | [5] 21% | [6] 16.4%

Nc1cc([N+](=O)[O-])ccc1-c1ccc([N+](=O)[O-])cc1
inactive: [1] 3.25% | [2] -2.2% | [3] 8.1% | [4] 10.2% | [5] 15.2% | [6] -8.85%

Cc1ccc(S(=O)(=O)N/N=C/c2ccccc2)cc1
inactive: [1] 5.7% | [2] -0.5% | [3] 3.2% | [4] -27.6% | [5] 8.7% | [6] 7.35%

N=C1N=C(N)c2cc3c(cc21)SCCSCCCSCCS3
inactive: [1] 6.05% | [2] 1.95% | [3] 2.6% | [4] 9.15% | [5] 4.2% | [6] 30.4%

CCCCCCCCCCCCC#N
inactive: [1] -20.8% | [2] -16.1% | [3] -1.15% | [4] -32.9% | [5] -5.2% | [6] 7.85%

CCCCC(C)C(C)O (stereo not given)
inactive: [1] -28.5% | [2] -62.1% | [3] -24.6% | [4] 11.2% | [5] -33.9% | [6] -0.8%

Oc1cc(O)c2c(-c3c(O)c(-c4ccc(O)c(O)c4)[o+]c4cc(O)cc(O)c34)c(O)c(-c3ccc(O)c(O)c3)[o+]c2c1
inactive: [1] 44.4% | [2] 4.85% | [3] 9.6% | [4] 11.1% | [5] 22.7% | [6] 21.8%

COc1ccc(C23OCN(c4ccccc4)C2(c2ccc(OC)cc2)c2ccccc2N3C)cc1 (stereo not given)
inactive: [1] 4.15% | [2] -6.85% | [3] -25.4% | [4] -0.25% | [5] -2.25% | [6] 11.3%

COC(=O)C(CC12CC3CC(CC(C3)C1)C2)NC(=O)C(N)CC(=O)O (stereo not given)
inactive: [1] -42.9% | [2] -30.4% | [3] -23.8% | [4] 15.9% | [5] 14.7% | [6] -24.4%

CCOc1ccc2[nH]c(C)c(CC(=O)O)c2c1
inactive: [1] -3.7% | [2] -9.25% | [3] -13.5% | [4] -16.4% | [5] 9.3% | [6] -7.2%

CN(C)CCCN1CC2C3CCCCC3=C3CCCCC3C2C1 (stereo not given)
inactive: [1] -15.4% | [2] 0.6% | [3] -24.1% | [4] -16.9% | [5] 1.85% | [6] -16.9%

CCOc1ccc(-n2c(O)c(N=Nc3ccccc3OC)c(=O)n(-c3ccc(OC)cc3)c2=S)cc1
inactive: [1] 18.4% | [2] -7.9% | [3] -10.3% | [4] -10.4% | [5] -4.8% | [6] 7.05%

CC(C)(C)C([O-])=C1C(=O)c2ccccc2C1=O.CC(C)(C)C([O-])=C1C(=O)c2ccccc2C1=O.CC[O-].CC[O-].[Ti+4]
inactive: [1] 20.1% | [2] 47.1% | [3] 57.4% | [4] 47.3% | [5] 59.2% | [6] 46.2%
